In the library only some 3.5% were active in any assay of this set; here they are far more common.
GPR151 ag: activators of human GPR151, primary screen, cell-based, PathHunter beta-arrestin, luminescence; AID 1508602, 2020; activation, % at 11.2 µM; G-protein coupled receptor 151 (Homo sapiens), Q8TDV0; 650,000 tested, 1% active; PathHunter beta-arrestin GPR151 cells; in the data active = activation above about 4.9%;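 note: 0% = median of compound wells and 100% = cells with positive control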
TEAD-YAP inh: TEAD-YAP interaction inhibition, primary screen, TEAD-YAP interaction inhibitor project, luminescence, HEK-TIYL cells. TEAD-Gal4/YAP UAS-luciferase luminescence. inhibition, % at 9.12 µM. 640,000 tested, 1.4% active; in the data active = inhibition above about 32%;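 note: 0% = median of test compound wells and 100% = reference inhibitor wells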
FBW7 activator: FBW7 E3 ligase activators, primary screen, biochemical, AlphaScreen, human. AID 1259310, 2017. 650,000 tested, 0.13% active. normalized activity (activation), % at 26.1 µM. F-box/WD repeat-containing protein 7 (Homo sapiens), Q969H0. AlphaScreen FBW7–phospho-cyclin E peptide binding, activator screen; in the data active = normalized activity above about 1.9%;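 note: purified mutant Fbw7 with reduced substrate affinity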
MITF inh: MITF inhibitors, primary screen, biochemical, AlphaScreen, human; Microphthalmia-associated transcription factor (Homo sapiens), O75030; AlphaScreen MITF homodimerization, bead proximity signal; 650,000 tested, 0.91% active; inhibition, % at 2.6 µM; in the data active = inhibition above about 50%;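 note: 0% = vehicle wells with protein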
GPR151 conf act: GPR151 activators, triplicate retest, confirmation, cell-based, PathHunter beta-arrestin, luminescence | GPR151 PathHunter beta-arrestin cells, 90 min; % of EA-reagent control over plate median | 6,700 tested, under 10 active | shares compounds with GPR151 ag | activation, % at 11.2 µM | AID 1508609, 2020;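 active = mean percent activation across replicates above the confirmation screen cutoff of 4.91%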
GPR119 ag: GPR119 activators in beta-arrestin cells, counter-screen for GPR151 activator project, cell-based, PathHunter beta-arrestin, luminescence, triplicate; shares compounds with GPR151 ag; 90 min; 0 = compound-well median, 100 = enzyme-acceptor control; activation, % at 11.2 µM; 6,700 tested, 0.3% active; AID 1508611, 2020;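 active = mean percent activation in the counterscreen above 29.09%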;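 note: counterscreen on off-target GPR119 to flag nonselective hits from the GPR151 activator screen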
Target sequence (Q8TDV5 whole entry, looked up): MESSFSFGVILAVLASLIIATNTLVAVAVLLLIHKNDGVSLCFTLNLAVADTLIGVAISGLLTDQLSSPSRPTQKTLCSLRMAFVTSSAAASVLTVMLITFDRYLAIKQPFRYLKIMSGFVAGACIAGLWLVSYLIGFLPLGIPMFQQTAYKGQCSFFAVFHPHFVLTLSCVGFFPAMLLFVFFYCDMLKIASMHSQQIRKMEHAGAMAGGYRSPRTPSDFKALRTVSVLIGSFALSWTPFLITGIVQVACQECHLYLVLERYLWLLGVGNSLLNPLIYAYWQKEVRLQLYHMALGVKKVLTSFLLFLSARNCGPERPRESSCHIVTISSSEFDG
Active calls of the source: *; x = no result given.

SMILES	GPR151 ag	TEAD-YAP inh	FBW7 activator	MITF inh	GPR151 conf act	GPR119 ag
CCN(CC)c1ccc(/C=N/NC(=O)c2ccccc2Cl)c(O)c1	7.3*	1.1	0.1	8.2	-0.1	-7.5
CCOC(=O)c1ccccc1NC(=O)Cc1noc2ccc(C)cc12	-0.3	5.0	-0.1	1.6	x	x
O=C(O)c1ccccc1-c1ccccc1C(=O)NC1CS(=O)(=O)CC1O (stereo not drawn)	5.1*	-10.9	-0.1	-14.2	2.0	15.5
O=C(CSc1nc2ccccc2c(=O)n1CCC1=CCCCC1)NCCc1ccccc1	6.4*	-9.2	-0.2	-0.6	-0.3	-4.8
CCN1C(=O)CC(N2CCC(C(=O)N3CCOCC3)CC2)C1=O (stereo not drawn)	15.1*	0.8	-0.2	-3.9	1.0	14.2
O=C(CN(c1ccccc1Cl)S(=O)(=O)c1ccccc1)NC1CC1	5.9*	-3.8	-0.1	-1.6	-0.1	-4.5
c1cncc(CNc2nc(Nc3ccc(N4CCOCC4)cc3)c3ncn(-c4ccsc4)c3n2)c1	0.4	20.4	-0.1	9.0	x	x
CC(C)N(C(=O)Cn1cc(SCC(=O)NCC2CCCO2)c2ccccc21)C(C)C (stereo not drawn)	11.8*	2.0	-0.1	-1.4	-0.3	-2.0
O=c1[nH]c(=O)n(-c2ccccc2Cl)c(O)c1C=NCCCn1ccnc1	4.9*	6.2	0.1	19.3	-0.4	-2.5
Fc1cncc(-c2ccnc(Nc3ccc(-n4cnc(N5CCOCC5)n4)cc3)n2)c1	-1.2	-11.8	0.6	7.4	x	x
N#C/C(=C\c1cc(Cl)cc(Cl)c1OCc1ccc(Cl)cc1Cl)c1nn(CCO)c(N)c1C#N	-0.9	4.6	-0.1	1.3	x	x
CC1=C(C(=O)Nc2nc3ccccc3s2)C(c2ccc(C)cc2)C2=C(CC(C)(C)CC2=O)N1 (stereo not drawn)	6.5*	14.9	0.4	-4.2	0.9	17.8
CCOC(=O)CSc1nc(N)c2c3c(sc2n1)CCCC3	13.4*	-8.0	0.9	-3.4	-1.0	0.4
CC(=O)N1CCc2cc(NS(=O)(=O)c3ccc4ccccc4c3)ccc21	5.0*	-5.2	-0.2	8.0	0.7	2.7
O=[N+]([O-])c1ccccc1NCCNCCO	7.9*	2.6	0.0	-0.6	-0.4	-2.1
Cc1ccn2c(N)c(-c3ccccc3)nc2c1	-0.9	-7.8	0.1	15.7	x	x
COc1ccc(CCNC(=O)c2cncc(Nc3ncccn3)c2)cc1	6.9*	1.5	0.1	-0.8	-1.0	-8.9
CC(=O)N1CCc2c(sc(NC(=O)C(C)(C)C)c2C(N)=O)C1	6.4*	0.2	0.2	2.1	-0.2	-3.7
CCNc1nc(C)cc(NCc2cccc(C(F)(F)F)c2)n1	-0.9	17.8	0.3	6.8	x	x
CC(NC(=O)CSc1nnc(C(F)(F)F)n1C)C12CC3CC(CC(C3)C1)C2 (stereo not drawn)	-2.3	5.2	0.3	18.8	x	x
CCn1c(Cc2ccccc2)nnc1SCC(=O)N1CCCCC1	6.3*	1.5	0.1	7.3	0.4	4.0
COC(=O)NCC12CC3CC(CC(C3)C1)C2	8.9*	5.5	0.2	10.5	0.7	-5.0
CCc1ccc(C2=NC(c3c(F)cccc3Cl)NC(c3ccccc3O)C2)cc1 (stereo not drawn)	2.0	-46.2	-0.1	4.7	x	x
O=C(Oc1ccccc1[N+](=O)[O-])c1ccc(F)cc1	5.9*	5.9	-0.1	8.9	1.2	-12.3
CCOc1cc(CNn2nnnc2N)cc(Cl)c1OCC(=O)NC(C)(C)C	5.2*	8.0	-0.2	-3.0	0.3	-3.8
Cc1cc(C)nc(/N=C(\N)Nc2ccc([N+](=O)[O-])cc2C)n1	2.3	-1.2	-0.1	0.3	x	x
COC(=O)c1c(NC(=O)c2ccc(S(=O)(=O)N(CC(C)C)CC(C)C)cc2)sc2c1CC(C)(C)NC2(C)C	-0.3	-8.0	0.0	-16.3	x	x
